# PfHsp90 set2 = growth inhibition of yeast expressing Plasmodium Hsp90 | S. cerevisiae expressing PfHsp90, BacTiter-Glo ATP, 48 h; yeast lacking PDR1 and PDR3 efflux regulators | inhibition, % at 9.4 µM | 0.32% of 310,000 active | AID 504621;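 active = every replicate shows inhibition above about 80%, whatever the replicate mean, limit read from the data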;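 note: 0% = DMSO neutral controls and 100% = 20 µM radicicol positive controls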
# TIM10 inh = TIM10 yeast growth inhibition. S. cerevisiae TIM10 strain growth, BacTiter-Glo luminescence, 24 h. inhibition, % at 10 µM. 1.4% of 330,000 active;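 active = inhibition of 40% or more at the single tested concentration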;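 note: wild-type TIM10 isogenic control strain grown at permissive 25 °C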
# tim23-1 inh = inhibits growth of tim23-1 mutant yeast. inhibition, % at 20 µM. S. cerevisiae tim23-1 growth, BacTiter-Glo luminescence, 24 h. 1.3% of 330,000 active. AID 463212;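 active = growth inhibition of the mutant yeast at or above 50%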;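 note: temperature-sensitive mutant grown at 25 °C; plate controls were DMSO-treated mutant yeast for no effect and medium wells lacking yeast for full effect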
# tim10-1 inh = inhibits growth of tim10-1 mutant yeast; inhibition, % at 20 µM; 2.2% of 330,000 active; AID 463190; S. cerevisiae tim10-1 ts strain growth, BacTiter-Glo, 24 h;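 active = inhibition of at least 40%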;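 note: mutant grown at 25 °C; 0% = DMSO wells with yeast and 100% = wells holding no yeast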
# SKKanGAS inh = blocks kanamycin growth of S. pyogenes SKKanGAS strain. BacTiter-Glo, 6 h. inhibition, % at 7.5 µM. 1.3% of 300,000 active. AID 1662;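 active = mean replicate score, as percent of positive control median, at least 50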;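 note: strain carries kanamycin resistance gene driven by streptokinase promoter and grows in 40 µg/ml kanamycin; loss of luminescence reflects streptokinase promoter inhibition or plain growth inhibition; 0% = median of DMSO wells and 100% = positive control at its reference dose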
# ATG4B inhibitor = ATG4B (human) cysteine protease inhibition. ATG4B cleavage of LC3-PLA2, NBD-HPC fluorescence, 1 h. 0.51% of 340,000 active. inhibition, % at 8.33 µM. Q9Y4P1; in the data active = inhibition above about 40%
# Target sequence (Q9Y4P1 whole entry, looked up): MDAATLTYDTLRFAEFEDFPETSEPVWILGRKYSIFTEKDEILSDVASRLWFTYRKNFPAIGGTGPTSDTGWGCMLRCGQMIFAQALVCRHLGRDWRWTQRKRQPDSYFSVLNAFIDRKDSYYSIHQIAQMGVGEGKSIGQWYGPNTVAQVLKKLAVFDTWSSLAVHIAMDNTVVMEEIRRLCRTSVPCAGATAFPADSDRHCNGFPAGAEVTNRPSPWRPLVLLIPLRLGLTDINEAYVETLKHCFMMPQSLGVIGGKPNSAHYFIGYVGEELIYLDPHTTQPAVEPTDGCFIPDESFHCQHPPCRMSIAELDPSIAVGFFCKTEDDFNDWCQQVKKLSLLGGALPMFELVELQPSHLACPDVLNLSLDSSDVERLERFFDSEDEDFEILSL
# tim23-1 conf = confirmation of tim23-1 mutant yeast growth inhibitors; shares compounds with tim23-1 inh; S. cerevisiae tim23-1 growth, BacTiter-Glo luminescence, 24 h; inhibition, % at 20 µM; 83% of 4,400 active; AID 463218;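 active = inhibition above about 39% in either of two replicate wells at 20 µM, limit read from the data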;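 note: temperature-sensitive tim23-1 mutant grown at 25 °C; 0% = DMSO wells with yeast and 100% = medium wells without yeast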
# An asterisk follows results filed as active; x = not tested or not shown; ! = not confirmed by another sample. This is a sample that favours compounds with a hit; in the whole collection about 4.7% have one here.
SMILES,PfHsp90 set2,TIM10 inh,tim23-1 inh,tim10-1 inh,SKKanGAS inh,ATG4B inhibitor,tim23-1 conf
O=C(CN1C(=O)S/C(=C/c2ccncc2)C1=O)Nc1ccccc1,10,34,53*,31,5,-4,51*
CCOc1ccc(-n2cc(C(=O)NCc3ccco3)c3cc(OC)c(OC)cc3c2=O)cc1,4,23,1,-8,12,-1,x
CN1C(=O)/C(=C2\SC(N3CCCCCC3)=NC2=O)c2ccccc21,-10,33,55*,32,3,-10,44*
COc1cccc(C=O)c1OC(=O)N1CCOCC1,-11,3,28,24,-1,5,x
O=C(NC(=S)Nc1ccc(F)c(Cl)c1)C1CC1,-22,7,54*,29,1,0,33
Cc1ccc(C(OC(=O)c2ccco2)C(=O)NCc2cccs2)cc1 (stereo unspecified),1,-3,20,14,2,11,x
O=C(CN1C(=O)CNC1=O)Nc1cc(Cl)cc(Cl)c1,x,8,15,19,x,-11,x
Cc1ccc2occ(/C=N/NC(=O)c3ccccc3Br)c(=O)c2c1,2,23,63*,31,3,28,66*
O=[N+]([O-])c1cc(CN2CCOCC2)c2cccnc2c1O,x,x,x,x,x,1,x
CC(C)CN(C(=O)c1ccc2c(c1)OCCO2)c1c(N)n(Cc2ccccc2)c(=O)[nH]c1=O,x,17,52*,28,1,0,55*
Cc1ccc(-n2c(C)n[nH]c2=S)cc1C,11,7,6,11,-15,14,x
O=C(Nc1cc(-c2ccccc2)[nH]n1)c1ccccc1,7,32,52*,-47,18,-5,56*
Cc1cc(=O)[nH]c(SCC(=O)N2CCC(C(N)=O)CC2)n1,16,-2,-19,-8,-3,3,x
CCOc1ccccc1N1C(=O)c2ccc(C(=O)Nc3cccnc3)cc2C1=O,-13,13,50*,6,7,-12,21
Cc1ccc(S(=O)(=O)N2CCN(C(=O)CSc3ncc(C(F)(F)F)cc3Cl)CC2)cc1,11,31,29,24,-2,-17,x
Cc1ccc(C(=O)COC(=O)C2C3C=CC(C3)C2C(=O)OCC(=O)c2ccc(C)c(C)c2)cc1C (stereo unspecified),-15,11,19,20,7,-5,x
CCc1nc2ccc(C(=O)NCCc3ccc(OC)c(OC)c3)cc2nc1CC,2,0,22,22,-3,-6,x
Cc1c(C(=O)N2CCOCC2)c(S(=O)(=O)Nc2ccc(C(C)C)cc2)c(C)n1C,0,12,12,20,2,-2,x
Nc1c(N(Cc2ccco2)C(=O)c2ccc(Br)cc2)c(=O)[nH]c(=O)n1Cc1ccccc1,16,17,59*,6,x,3,72*
Cc1nc2ccc(S(=O)(=O)Nc3cc(-c4nc5cccnc5s4)ccc3C)cc2s1,67,4,60*,37,38,-34,55*
CC/C(=C(\c1ccccc1)c1ccc(OCCN(C)C)cc1)c1ccccc1,-9,29,43,33,66*!,7,34
O=[N+]([O-])c1ccc2c(c1N1CCCCC1)=NC1(CCCCC1)[N+]=2[O-],-7,27,54*,35,-7,4,42*
O=C(Nc1ccn(Cc2ccc(Cl)cc2)n1)c1ccc2c(c1)OCO2,-12,35,59*,8,-12,9,63*
COc1cc(NC(=O)c2cc3sccc3n2C)cc(OC)c1,x,31,53*,32,-3,-7,43*
COc1ccc([C@H]2CC(=O)C=C(c3cccc(Cl)c3)C2)cc1,-46,28,51*,28,x,-1,46*
SMILES,PfHsp90 set2,TIM10 inh,tim23-1 inh,tim10-1 inh,SKKanGAS inh,ATG4B inhibitor,tim23-1 conf
O=C(CCCN1C(=O)/C(=C/c2cccc(Br)c2)SC1=S)N1CCOCC1,16,35,53*,37,0,-9,36
COc1ccc(N2CCN(C(=O)c3ccccc3)CC2)c([N+](=O)[O-])c1,11,11,28,25,-6,-1,x
COc1ccccc1NC(=O)c1nc(S(=O)(=O)Cc2ccccc2)ncc1Cl,21,36,53*,28,13,-5,48*
O=C1CCCN1CCCNC(=S)Nc1ccc(F)cc1,11,2,3,9,0,1,x
O=C(N/N=C/c1ccc2cccnc2c1)c1ccco1,-13,27,59*,19,-3,4,64*
CCCNC(=O)c1cccc(Br)c1,37,-2,7,0,0,-2,x
CCc1cc2cc(C)cc(C)c2nc1Cl,-5,6,7,-3,-4,5,x
c1ccc2[nH]c(-c3ccc4c(c3)OCO4)nc2c1,x,13,77*,26,31,-5,59*
Cc1nc([N+](=O)[O-])c(Br)n1CC(=O)c1ccccc1,x,22,26,30,-1,-2,x
O=C(Cc1c[nH]c2ccccc12)N1CCc2ccccc21,3,12,14,20,11,-3,x
Cc1ccc(OCCCN2C(=O)C(=O)c3cccc(C)c32)cc1,21,18,53*,26,-7,11,62*
C/C(=N\N1C(=O)c2ccccc2NC1c1ccccc1)c1ccccc1O (stereo unspecified),-8,-10,-5,0,-7,12,x
COc1ccc(-c2n[nH]c(C)c2-c2cc(OC)ccc2O)cc1,-13,2,7,18,1,-10,x
O=C(OCc1ccc(Br)cc1)c1cccnc1Cl,12,3,2,-5,6,2,x
S=c1[nH]nc(C2CCCCC2)n1/N=C/c1ccncc1,18,-11,-3,12,8,-6,x
COC(=O)C1=C(C)N(Cc2ccccc2)C(=NCc2ccccc2)N[C@H]1c1cccc(F)c1,-24,9,12,19,8,-3,x
COc1cccc(CC(C(=O)Nc2cc(C)ccc2C)c2nn[nH]n2)c1OC (stereo unspecified),-6,-1,7,20,-1,-6,x
Cc1ccc(N2C(=O)c3cccc4c([N+](=O)[O-])ccc(c34)C2=O)c2cccnc12,-34,-22,6,9,26,-4,x
Cc1nc(SCc2nc3ccc(C(F)(F)F)cc3[nH]2)c2oc3ccccc3c2n1,-2,7,57*,33,x,-14,49*
C=CCN1C(=O)/C(=C/C(=O)OC)S/C1=N\NC(=O)c1ccccc1,x,22,59*,22,-5,-7,38*
O=C1CC(c2cccc(Br)c2)c2cc3c(cc2N1)CCC3 (stereo unspecified),-75,8,58*,38,3,9,52*
CC(C)OC(=O)c1cccnc1SCc1cc(=O)n2ccccc2n1,-3,8,65*,28,-17,0,44*

# High-throughput results: PubChem BioAssay, several laboratories
